The values below come from PubChem BioAssay (EPA / NIEHS).

Experiment [1] concerns the target human NIMA (Never In Mitosis Gene A)-Related Kinase 2 (NEK2), NEK2 (gene 4751) (UniProt P51955). In words: NVS_ENZ_hNEK2: NovaScreen (NVS) Enzymatic Assay for human NIMA (Never In Mitosis Gene A)-Related Kinase 2 (NEK2) (AID 2283188). In outline:
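Compounds were first screened in duplicate at 25 uM, with actives followed up in concentration series. Recombinant NEK2 activity, cell-free, was read 1 h after dosing by fluorescence intensity after mobility-shift separation. Signal loss was scored against DMSO.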

Experiment [2] has as its target cAMP-dependent protein kinase catalytic subunit alpha (Homo sapiens) (UniProt P17612). In words: NVS_ENZ_hPKA: NovaScreen (NVS) Enzymatic Assay for human Protein Kinase A (PKA) (AID 2283192). On the procedure:
NVS_ENZ_hPKA is a biochemical, single-readout assay that uses extracted gene-proteins in a cell-free assay. Measurements were taken 1 hour after chemical dosing in a 384-well plate.NVS_ENZ_hPKA is one of one assay component(s) measured or calculated from the NVS_ENZ_hPKA assay. It is designed to make measurements of enzyme activity, a form of enzyme reporter, as detected with fluorescence intensity signals by Fluorescence and electrophoretic mobility shift technology.Data from the assay component NVS_ENZ_hPKA was analyzed into 1 assay endpoint. This assay endpoint, NVS_ENZ_hPKA, was analyzed in the positive analysis fitting direction relative to DMSO as the negative control and baseline of activity. Using a type of enzyme reporter, loss-of-signal activity can be used to understand changes in the enzymatic activity as they relate to the gene PRKACA. Furthermore, this assay endpoint can be referred to as a primary readout, because this assay has produced multiple assay endpoints where this one serves a enzymatic activity function. To generalize the intended target to other relatable targets, this assay endpoint is annotated to the kinase intended target family, where the subfamily is serine/threonine kinase. […]

The target of experiment [3] is Tyrosine-protein phosphatase non-receptor type 12 (Homo sapiens) (UniProt Q05209). Nature of the experiment: NVS_ENZ_hPTPN12: NovaScreen (NVS) Enzymatic Assay for human Protein Tyrosine Phosphatase Non-receptor Type 12 (PTPN12) (AID 2283204). As for the experimental part:
(§1) NVS_ENZ_hPTPN12 is a biochemical, single-readout assay that uses extracted gene-proteins in a cell-free assay. Measurements were taken 1.33 hours after chemical dosing in a 384-well plate.NVS_ENZ_hPTPN12 is one of one assay component(s) measured or calculated from the NVS_ENZ_hPTPN12 assay. It is designed to make measurements of enzyme activity, a form of enzyme reporter, as detected with fluorescence intensity signals by Fluorescence and electrophoretic mobility shift technology.Data from the assay component NVS_ENZ_hPTPN12 was analyzed into 1 assay endpoint. This assay endpoint, NVS_ENZ_hPTPN12, was analyzed in the positive analysis fitting direction relative to DMSO as the negative control and baseline of activity. Using a type of enzyme reporter, loss-of-signal activity can be used to understand changes in the enzymatic activity as they relate to the gene PTPN12. Furthermore, this assay endpoint can be referred to as a primary readout, because this assay has produced multiple assay endpoints where this one serves a enzymatic activity function. To generalize the intended target to other relatable targets, this assay endpoint is annotated to the phosphatase intended target family, where the subfamily is non-receptor tyrosine phosphatase. […]

The target of experiment [4] is human Phosphoinositide 3-kinase alpha (PI3Ka), PIK3CA (gene 5290) (UniProt P42336). In words: NVS_ENZ_hPI3Ka: NovaScreen (NVS) Enzymatic Assay for human Phosphoinositide 3-kinase alpha (PI3Ka) (AID 2283196). In outline:
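Duplicate single-point screen (25 uM), then singleton dose-response (max 50 uM) for compounds meeting the threshold. Cell-free kinase reaction, 1 h; fluorescent mobility-shift readout.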

Experiment [5] deals with Tyrosine-protein phosphatase non-receptor type 13 (Homo sapiens) (UniProt Q12923). Nature of the experiment: NVS_ENZ_hPTPN13: NovaScreen (NVS) Enzymatic Assay for human Protein Tyrosine Phosphatase Non-receptor Type 13 (PTPN13) (AID 2283205). In short, it runs like this: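 Screened first at a single 25 uM in duplicate; compounds passing the threshold (e.g. 30% inhibition) were rerun in concentration series, top 50 uM. Recombinant enzyme, fluorescent substrate, mobility-shift separation, 0.5 h read. Data fitted as inhibition relative to DMSO.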

For experiment [6], the target named is Tyrosine-protein phosphatase non-receptor type 14 (Homo sapiens) (UniProt Q15678). Nature of the experiment: NVS_ENZ_hPTPN14: NovaScreen (NVS) Enzymatic Assay for human Protein Tyrosine Phosphatase Non-receptor Type 14 (PTPN14) (AID 2283206). On the procedure:
as §1, with “NVS_ENZ_hPTPN14” for “NVS_ENZ_hPTPN12”, “0.5 hour” for “1.33 hours”, “plate.NVS_ENZ_hPTPN14” for “plate.NVS_ENZ_hPTPN12”, “NVS_ENZ_hPTPN14,” for “NVS_ENZ_hPTPN12,”, “PTPN14.” for “PTPN12.”

Experiment [7] deals with PPP2CA (gene 5515) (UniProt P67775). In words: NVS_ENZ_hPPP2CA: NovaScreen (NVS) Enzymatic Assay for human Protein Phosphatase 2 Aatalytic subunit Alpha (PPP2CA) (AID 2283199). In short, it runs like this: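 Cell-free phosphatase activity: fluorescent substrate turnover by recombinant human enzyme, resolved by mobility shift at 1.33 h. Compounds passing the 25 uM duplicate primary screen were rerun in singleton series with a 50 uM top concentration.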

The AC50 is the concentration at which the activity in the assay is half-maximal.

Records with an inconclusive call do not appear. Active and inactive are the calls of the source. The calls were made as follows: active = hit-call score of the fitted dose curve at least 0.9, where 1 is the maximum; inconclusive = response in the unintended direction; inactive = score below 0.9.

Chain of Tyrosine-protein phosphatase non-receptor type 12 (Homo sapiens) (Q05209 whole entry, looked up): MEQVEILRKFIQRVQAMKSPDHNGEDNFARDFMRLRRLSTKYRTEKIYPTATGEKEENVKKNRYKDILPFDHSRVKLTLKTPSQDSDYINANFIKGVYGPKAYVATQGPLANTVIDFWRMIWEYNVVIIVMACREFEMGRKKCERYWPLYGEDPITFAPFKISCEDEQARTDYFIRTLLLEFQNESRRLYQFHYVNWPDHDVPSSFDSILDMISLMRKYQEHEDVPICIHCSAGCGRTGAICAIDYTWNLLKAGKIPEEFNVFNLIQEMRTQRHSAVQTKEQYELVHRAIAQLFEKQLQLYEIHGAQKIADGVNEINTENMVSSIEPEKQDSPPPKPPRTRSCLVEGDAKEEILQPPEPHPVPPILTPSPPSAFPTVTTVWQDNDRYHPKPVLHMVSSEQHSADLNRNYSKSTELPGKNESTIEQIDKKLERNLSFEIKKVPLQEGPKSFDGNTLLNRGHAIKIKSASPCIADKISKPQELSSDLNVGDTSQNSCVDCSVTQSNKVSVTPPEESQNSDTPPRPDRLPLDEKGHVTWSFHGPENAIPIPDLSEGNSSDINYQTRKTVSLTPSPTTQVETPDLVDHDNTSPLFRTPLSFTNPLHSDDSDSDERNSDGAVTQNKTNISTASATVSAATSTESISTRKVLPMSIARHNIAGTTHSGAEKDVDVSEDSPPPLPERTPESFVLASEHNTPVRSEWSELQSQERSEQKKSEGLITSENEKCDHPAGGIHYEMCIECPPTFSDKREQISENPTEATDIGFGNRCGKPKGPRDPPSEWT
Chain of Tyrosine-protein phosphatase non-receptor type 13 (Homo sapiens) (Q12923 whole entry, looked up): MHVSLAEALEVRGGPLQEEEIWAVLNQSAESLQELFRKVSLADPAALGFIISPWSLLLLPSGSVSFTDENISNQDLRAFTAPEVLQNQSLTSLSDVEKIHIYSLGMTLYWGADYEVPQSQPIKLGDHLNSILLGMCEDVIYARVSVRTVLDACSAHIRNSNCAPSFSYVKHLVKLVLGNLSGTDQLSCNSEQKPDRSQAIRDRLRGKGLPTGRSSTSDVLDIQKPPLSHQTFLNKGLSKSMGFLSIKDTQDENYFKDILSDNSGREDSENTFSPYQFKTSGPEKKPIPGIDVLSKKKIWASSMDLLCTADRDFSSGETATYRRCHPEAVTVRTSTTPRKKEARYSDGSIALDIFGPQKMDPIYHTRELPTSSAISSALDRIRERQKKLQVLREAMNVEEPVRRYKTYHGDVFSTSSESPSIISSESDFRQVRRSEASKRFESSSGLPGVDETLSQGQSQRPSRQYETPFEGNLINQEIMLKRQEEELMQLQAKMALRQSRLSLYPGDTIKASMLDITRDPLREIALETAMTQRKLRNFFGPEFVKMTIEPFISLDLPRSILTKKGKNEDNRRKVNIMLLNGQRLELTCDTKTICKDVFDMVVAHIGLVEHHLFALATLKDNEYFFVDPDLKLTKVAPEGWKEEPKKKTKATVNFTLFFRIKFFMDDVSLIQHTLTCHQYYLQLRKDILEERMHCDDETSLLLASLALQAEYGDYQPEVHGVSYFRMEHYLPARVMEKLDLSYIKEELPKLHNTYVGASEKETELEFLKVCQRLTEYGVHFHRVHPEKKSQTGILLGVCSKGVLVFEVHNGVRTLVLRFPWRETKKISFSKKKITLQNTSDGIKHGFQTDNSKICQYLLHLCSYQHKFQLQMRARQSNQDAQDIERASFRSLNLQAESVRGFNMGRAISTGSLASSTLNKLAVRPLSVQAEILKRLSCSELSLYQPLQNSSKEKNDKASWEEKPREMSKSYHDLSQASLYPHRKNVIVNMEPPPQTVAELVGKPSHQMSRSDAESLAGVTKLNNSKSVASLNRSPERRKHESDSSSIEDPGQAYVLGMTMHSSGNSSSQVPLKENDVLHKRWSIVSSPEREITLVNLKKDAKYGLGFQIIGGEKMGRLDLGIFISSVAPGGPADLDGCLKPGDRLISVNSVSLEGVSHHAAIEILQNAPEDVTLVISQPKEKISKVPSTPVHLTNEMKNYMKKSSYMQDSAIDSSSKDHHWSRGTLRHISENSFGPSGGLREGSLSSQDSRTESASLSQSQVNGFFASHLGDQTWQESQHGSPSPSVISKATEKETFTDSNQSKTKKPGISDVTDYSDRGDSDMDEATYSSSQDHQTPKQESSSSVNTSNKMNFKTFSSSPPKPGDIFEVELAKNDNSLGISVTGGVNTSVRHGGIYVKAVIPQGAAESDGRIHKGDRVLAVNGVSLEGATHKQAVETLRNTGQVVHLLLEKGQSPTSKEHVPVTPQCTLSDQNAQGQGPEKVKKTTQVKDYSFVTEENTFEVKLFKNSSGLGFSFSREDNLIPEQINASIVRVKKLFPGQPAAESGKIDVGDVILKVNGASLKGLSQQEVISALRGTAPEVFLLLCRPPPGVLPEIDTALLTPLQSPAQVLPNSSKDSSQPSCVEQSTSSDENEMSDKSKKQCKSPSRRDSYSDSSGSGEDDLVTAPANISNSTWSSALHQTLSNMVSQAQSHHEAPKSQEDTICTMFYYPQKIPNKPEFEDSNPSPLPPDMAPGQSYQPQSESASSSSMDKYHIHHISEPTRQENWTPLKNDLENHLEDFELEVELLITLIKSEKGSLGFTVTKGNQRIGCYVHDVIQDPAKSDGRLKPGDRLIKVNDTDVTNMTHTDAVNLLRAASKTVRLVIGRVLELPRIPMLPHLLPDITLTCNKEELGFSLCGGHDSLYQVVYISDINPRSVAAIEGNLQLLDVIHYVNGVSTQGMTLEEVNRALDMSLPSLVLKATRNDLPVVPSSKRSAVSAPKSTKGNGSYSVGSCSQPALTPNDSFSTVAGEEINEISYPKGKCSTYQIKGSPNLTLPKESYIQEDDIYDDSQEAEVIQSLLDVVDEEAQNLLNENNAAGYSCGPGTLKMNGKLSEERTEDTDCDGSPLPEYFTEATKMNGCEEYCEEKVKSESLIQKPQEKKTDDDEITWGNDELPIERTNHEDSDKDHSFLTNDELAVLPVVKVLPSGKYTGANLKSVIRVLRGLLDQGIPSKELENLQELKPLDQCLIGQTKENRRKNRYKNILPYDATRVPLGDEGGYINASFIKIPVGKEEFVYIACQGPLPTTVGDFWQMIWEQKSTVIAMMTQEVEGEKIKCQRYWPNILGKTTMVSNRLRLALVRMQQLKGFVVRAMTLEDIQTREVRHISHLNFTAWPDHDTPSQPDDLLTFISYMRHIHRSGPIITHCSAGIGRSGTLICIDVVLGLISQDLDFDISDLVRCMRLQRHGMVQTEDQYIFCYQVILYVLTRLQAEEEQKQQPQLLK
Chain of human NIMA (Never In Mitosis Gene A)-Related Kinase 2 (NEK2), NEK2 (gene 4751) (P51955 whole entry, looked up): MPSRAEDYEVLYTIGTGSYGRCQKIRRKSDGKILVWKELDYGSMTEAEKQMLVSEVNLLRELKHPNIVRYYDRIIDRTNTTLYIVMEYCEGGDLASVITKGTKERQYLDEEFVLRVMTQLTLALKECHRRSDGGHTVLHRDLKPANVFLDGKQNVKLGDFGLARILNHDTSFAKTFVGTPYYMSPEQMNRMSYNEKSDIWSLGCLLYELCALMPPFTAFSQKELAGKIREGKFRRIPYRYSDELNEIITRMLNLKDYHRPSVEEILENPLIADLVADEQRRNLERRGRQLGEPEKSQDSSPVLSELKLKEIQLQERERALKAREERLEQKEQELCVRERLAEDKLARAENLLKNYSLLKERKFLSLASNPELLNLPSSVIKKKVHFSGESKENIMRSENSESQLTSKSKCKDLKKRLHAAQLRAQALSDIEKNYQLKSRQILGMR
Chain of human Phosphoinositide 3-kinase alpha (PI3Ka), PIK3CA (gene 5290) (P42336 whole entry, looked up): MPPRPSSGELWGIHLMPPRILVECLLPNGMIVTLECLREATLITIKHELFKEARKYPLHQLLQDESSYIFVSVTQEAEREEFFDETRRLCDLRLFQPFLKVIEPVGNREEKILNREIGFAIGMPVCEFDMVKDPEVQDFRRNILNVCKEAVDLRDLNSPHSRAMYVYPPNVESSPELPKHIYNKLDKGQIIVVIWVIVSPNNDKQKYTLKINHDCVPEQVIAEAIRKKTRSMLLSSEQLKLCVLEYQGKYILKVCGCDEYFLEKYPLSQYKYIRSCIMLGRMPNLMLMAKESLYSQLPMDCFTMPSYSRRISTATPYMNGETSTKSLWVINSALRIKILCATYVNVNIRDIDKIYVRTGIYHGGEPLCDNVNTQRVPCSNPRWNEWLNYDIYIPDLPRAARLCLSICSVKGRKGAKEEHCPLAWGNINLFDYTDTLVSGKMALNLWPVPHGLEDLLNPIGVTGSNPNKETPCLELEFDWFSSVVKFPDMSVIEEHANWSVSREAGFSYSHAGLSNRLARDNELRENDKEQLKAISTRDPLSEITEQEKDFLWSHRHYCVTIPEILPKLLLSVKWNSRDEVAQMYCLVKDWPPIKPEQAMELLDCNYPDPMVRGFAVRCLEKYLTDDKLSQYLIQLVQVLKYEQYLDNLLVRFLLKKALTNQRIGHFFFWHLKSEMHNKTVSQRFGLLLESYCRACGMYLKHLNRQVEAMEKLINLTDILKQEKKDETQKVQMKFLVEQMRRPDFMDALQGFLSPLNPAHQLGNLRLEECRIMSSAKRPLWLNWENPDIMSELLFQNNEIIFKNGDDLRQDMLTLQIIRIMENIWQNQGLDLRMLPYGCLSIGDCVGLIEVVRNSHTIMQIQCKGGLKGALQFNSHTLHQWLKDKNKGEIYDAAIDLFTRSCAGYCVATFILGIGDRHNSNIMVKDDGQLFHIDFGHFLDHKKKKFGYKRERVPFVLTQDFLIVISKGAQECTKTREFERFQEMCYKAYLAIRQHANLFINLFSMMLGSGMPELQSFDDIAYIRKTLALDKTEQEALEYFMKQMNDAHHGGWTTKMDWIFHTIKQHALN
Chain of PPP2CA (gene 5515) (P67775 whole entry, looked up): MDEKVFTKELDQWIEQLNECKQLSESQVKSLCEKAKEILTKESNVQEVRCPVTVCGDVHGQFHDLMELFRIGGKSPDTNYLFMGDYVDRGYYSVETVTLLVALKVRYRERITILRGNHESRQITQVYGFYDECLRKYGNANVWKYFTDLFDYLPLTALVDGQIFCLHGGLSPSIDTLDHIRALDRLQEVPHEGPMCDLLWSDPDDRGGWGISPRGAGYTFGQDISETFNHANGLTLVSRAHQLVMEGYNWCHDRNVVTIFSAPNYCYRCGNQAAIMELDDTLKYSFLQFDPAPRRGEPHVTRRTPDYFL

Take `O=C(O)C(F)(F)C(F)(F)C(F)(F)C(F)(F)C(F)(F)C(F)(F)C(F)(F)C(F)(F)F`: the half-maximal activity concentration (AC50) in experiment [1] was 40.7 µM (active). In addition, the result in experiment [2] and in experiment [3] was inactive.
Turning to `c1cc2ccc3cccc4ccc(c1)c2c34`, the call in experiment [1] was inactive.
With `CC1=C2C[C@H]3[C@@H](CC=C4C[C@@H](O)CC[C@@]43C)[C@@H]2CC[C@]12O[C@@H]1C[C@H](C)CN[C@H]1[C@H]2C`, the compound was called inactive in experiment [2], in experiment [4], in experiment [3] and in experiment [6]. In addition, the half-maximal activity concentration (AC50) in experiment [5] was 6.4 µM (active).
Take `CC(C)C(=O)OCC(C)(C)C(OC(=O)C(C)C)C(C)C` (configuration not stated): the result in experiment [4] and in experiment [5] was inactive.
With `Cc1cc(-c2ccc(N)c(C)c2)ccc1N`, the outcome in experiment [7] was inactive.
